Six1-Eya2 blk: inhibitors of human Six1/Eya2 interaction; Q15475+O00167; AlphaScreen GST-Six1/His-Eya2 binding, biochemical; hits give low values; activity change, % (no concentration beside the values); 360,000 tested, 0.56% active; in the data active = activity change below about -65%; inconclusive = mostly about -30% to -63%; also: % is scaled to controls: 0 for no effect and ±100 for the full control effect
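Six1/Eya2 binding was read as AlphaScreen signal after compounds were pinned into GST-Six1 plus His-tagged Eya2 (5X stock 250/500 nM) in pH 8.0 Tris/NaCl/TCEP buffer, beads added, then incubated 1 h, 37 C, dark.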
BAZ2B inh: BAZ2B (human) inhibition. Q9UIF8. AlphaScreen BAZ2B-H3K14Ac peptide displacement. Potency, µM (titrated, usually from 114 µM), for inactives: at the highest dose activity change, negative = inhibition, most hits filed as inhibitors. 360,000 tested, 4.4% active; also: potency is read from the fitted curve at half-maximal effect; % is scaled to controls: 0 for no effect and ±100 for the full control effect; nearly all actives have a fitted effect of over 60% in size
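AlphaScreen luminescence quantifies BAZ2B engagement of H3K14Ac peptide; the protein and biotinylated peptide are both at 50 nM final, buffer PBS pH 7.4 with 0.01% Tween-20, all steps at room temperature.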
G9a inh: inhibitors of human histone lysine methyltransferase G9a; Q96KQ7; 350,000 tested, 8.8% active; Potency, µM (top dose mostly 102 µM), for inactives: top-dose activity, negative = inhibition, most hits filed as inhibitors; G9a H3K9 monomethylation, AlphaScreen, 2 h; also: potency is read from the fitted curve at half-maximal effect; % is scaled to controls: 0 for no effect and ±100 for the full control effect; nearly all actives have a fitted effect of over 75% in size
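G9a (20 nM) preincubated 15 min RT with compounds, then 500 nM biotinylated H3K9 peptide and 20 uM SAM added; 2 h RT reaction. Monomethyl-H3K9 product detected by AlphaScreen with anti-H3K9me1 antibody, streptavidin donor and anti-rabbit IgG acceptor beads.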
HP1b chromo inh: HP1-beta chromodomain-methylated histone interaction inhibition. Potency, µM (series often up to 114 µM), for the others: at the top dose activity change, negative = inhibition, most hits filed as inhibitors. AlphaScreen HP1-beta / biotin-H3K9me3 peptide binding. P83916. 390,000 tested, 0.56% active. AID 540317; also: potency is read from the fitted curve at half-maximal effect; nearly all actives have a fitted effect of over 70% in size
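Compound inhibition of the preformed complex between 50 nM HP1-beta and 50 nM biotinylated H3K9me3 peptide was read by AlphaScreen. Buffer was PBS pH 7.4 with 0.01% Tween-20. Incubations ran 30 min at room temperature, with 10 ug/mL donor/acceptor beads.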
JMJD2A Tudor inh: blocks the human JMJD2A Tudor domain | O75164 | AlphaScreen JMJD2A-Tudor / H3K4me3 peptide binding | Potency, µM (series often up to 114 µM), for inactives: at the highest dose activity change, negative = inhibition, most hits filed as inhibitors | 390,000 tested, 4.4% active; also: potency is read from the fitted curve at half-maximal effect; % is scaled to controls: 0 for no effect and ±100 for the full control effect; nearly all actives have a fitted effect of over 50% in size
CtBP-E1A inh: CtBP/E1A binding inhibition. AlphaScreen GST-E1A/His-CtBP binding, 1536-well; hits give low values. activity change, % (test concentration not listed). 340,000 tested, 0.49% active; in the data active = activity change below about -65%; inconclusive = mostly about -30% to -63%; also: % is scaled to controls: 0 for no effect and ±100 for the full control effect
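In 5 uL wells, 23 nL compound meets equimolar GST-E1A and His-CtBP (5X stock 125 nM each) for 2 h, 37 °C. Beads (5X, 50 ug/mL) then 1 h, 37 °C, dark.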
An asterisk follows results filed as active; ? = inconclusive; · = no result given; [ ] = remark or other dose. Sampled rows, rich in hits. Any-hit rate of the full collection: about 10%. Unless noted, calls follow the shape of the dose curve; as a rule, active = well fitted inhibition curve with a large enough effect; inconclusive = small, poorly fitted or top-dose-only effect; inactive = no such curve, though single readings can be large or run the other way.

SMILES	Six1-Eya2 blk	BAZ2B inh	G9a inh	HP1b chromo inh	JMJD2A Tudor inh	CtBP-E1A inh
COCCNCC(=O)Nc1nc(C)cs1	0	32µM*	8.9µM*	15%	?	50
C#CCN(C[C@@H]1[C@@H](OC(=O)NCCCCCC)[C@@H](OC(=O)NCCCCCC)Cn2c(=O)n(CCCCCC)c(=O)n21)S(=O)(=O)c1ccc(C)cc1	4	·	·	·	·	-16
COc1cc(/C=C/CN2CCN(Cc3ccc(C)o3)C(CCO)C2)ccc1O (stereo not given)	-6	-24%	79µM*	-14%	-20%	-14
COc1ccccc1/C=N/NC(=O)c1cccc(OC(F)(F)C(F)F)c1	-7	2%	13%[59 µM]	27%	-28%	-2
O=C(Nc1ccc2oc(-c3ccccc3)nc2c1)c1ccco1	-9	5%	13%[59 µM]	14%	0%	-9
Cc1c(O)cc2c(c1O)C(=O)CC(c1ccc(O)cc1)O2 (stereo not given)	-28	56µM*	?	-6%	?	4
CCOC(=O)C1CCCN(C2CC(=O)N(c3cccc(C)c3)C2=O)C1 (stereo not given)	10	?	28µM*	40%	?	-19
COc1cccc(-n2c(-c3ccc(Cl)cc3)cc3c2CC(C)(C)CC3=O)c1	·	8.9µM*	?	-21%	8.9µM*	·
Cc1ccc(C)c(NS(=O)(=O)c2ccc3c(c2)Cc2cc(S(=O)(=O)Nc4cc(C)ccc4C)ccc2-3)c1	8	-4%	6%[59 µM]	14%	-5%	-1
Cc1oc(/N=C/c2c(O)ccc3ccccc23)c(C#N)c1C	·	·	1.6µM*	·	·	·
N=c1n(CCN2CCCCC2)c2ccccc2n1CC(=O)c1cccc([N+](=O)[O-])c1	-21	?	45µM*	14%	-24%	-18
CCOC(=O)c1ccc(N2C(=O)CC(C3CCCO3)C2=O)cc1 (stereo not given)	8	5%	12%[59 µM]	20%	-14%	12
Cc1ccc(C)c(N2CCN(c3ncccc3[N+](=O)[O-])CC2)c1	-27	32µM*	-10%[2.33 µM]	-21%	40µM*	?
N#CC(=C1C=C(Br)C(=NO)C=C1Cl)c1cccc2ccccc12	-23	·	·	·	·	2
CC(C)c1ccc(O)c(NC(=O)c2ncn[nH]2)c1	-19	?	·	32%	-17%	-17
C=CCn1c(SCc2nc3sc(C(=O)O)c(C)c3c(=O)[nH]2)nnc1-c1ccccc1	0	?	?	30%	25µM*	-24
CC(C)(C)c1cc[n+](-c2[nH]c(=O)sc2/C=N/N=C(\[O-])c2cccnc2)cc1	-10	3%	?	37%	-16%	-17
CCc1ccc(S(=O)(=O)c2nnn3c2nc(Nc2ccc(C)c(Cl)c2)c2sccc23)cc1	·	-30%	4%[59 µM]	42%	-4%	·
CCOC(=O)C(C)Sc1nc(-c2ccco2)cc(C(F)(F)F)c1C#N (stereo not given)	13	19%	40µM*	47%	-10%	17
CCC1(c2ccccc2)NC(=O)N(CC(=O)Nc2ccccc2C(=O)NC2CC2)C1=O (stereo not given)	-1	4%	50µM*	37%	-11%	5
CC(C)CC(NC(=O)c1ccc(C#CC(C)(C)O)s1)C(=O)O (stereo not given)	1	-18%	-11%	8%	-1%	-2
N#Cc1c(NC(=O)/C=C/C(=O)O)sc2c1CCN(Cc1ccccc1)C2	-1	50µM*	?	42%	?	·
Cc1cccc(C)c1N1CCN(C(=O)N2CCOCC2)CC1	-1	-10%	35µM*	0%	?	6
CC(=O)NNc1cc(N2CCOCC2)nc(N2CCOCC2)n1	-4	5%	45µM*	27%	-30%	-3
COc1ccc(NC(=O)CN(C)CC(=O)Nc2ccc(N3CCOCC3)cc2)c([N+](=O)[O-])c1	-11	45µM*	4%[59 µM]	-7%	?	-8
SMILES	Six1-Eya2 blk	BAZ2B inh	G9a inh	HP1b chromo inh	JMJD2A Tudor inh	CtBP-E1A inh
Cc1ccc(-c2ccc(S(=O)(=O)N3CCCC3)cc2)cc1	10	-3%	?	35%	-4%	11
COc1ccccc1C1NC(c2ccc3c(c2)OCO3)=CC(c2ccccc2O)N1 (stereo not given)	·	·	·	2%[57 µM]	-9%[57.1 µM]	·
Cc1ccc(N2CC(C(=O)NC3=NCCS3)CC2=O)cc1C (stereo not given)	9	5%	-13%[59 µM]	15%	-21%	-7
O=C(NCCCc1ccccc1)[C@@H]1Cc2ccccc2CN1	8	-3%	-6%	94%	-2%	5
CC(C)C[C@H]1COc2cc(N3CC[C@H](O)C3)ccc2S(=O)(=O)N1	13	·	·	·	·	3
Clc1cccc(-c2ccc(CNCc3ccccn3)o2)c1	-16	22µM*	20µM*	-16%	56µM*	·
O=C(CCCNC(=O)c1ccc(Cl)cc1)Nc1ccccc1C(F)(F)F	0	1%	-2%	28%	2%	·
Cc1cccc(NC(=O)c2oc3ccccc3c2NC(=O)c2cc(=O)c3cc(Cl)ccc3o2)c1	·	-7%	-29%[59 µM]	32%	-3%	·
Cc1ccc(C(=O)Nc2nc(-c3ccccn3)cs2)s1	-90*	20µM*	-2%[2.33 µM]	27%	56µM*	-91*
CCn1c(-c2cccn(Cc3ccc(Cl)cc3Cl)c2=O)n[nH]c1=S	4	5%	8.9µM*	-9%	-32%[11.4 µM]	·
NC(=O)C1CCN(c2nc(-c3cccc(Cl)c3)cs2)CC1	·	?	-33%[12.7 µM]	20%	-26%	·
Cc1ccc(S(=O)(=O)N2CCCC2C(=O)NCc2ccncc2)cc1 (stereo not given)	20	-21%	6%	34%	2%	17
c1ccc(C2NCCn3cccc32)cc1 (stereo not given)	-5	?	50µM*	26%	?	-2
OCCCNCc1ccc(N(c2ccccc2)c2ccccc2)cc1	9	56µM*	13µM*	71µM*	40µM*	-6
COc1cccc(C(c2sc3nc(-c4ccco4)nn3c2O)N2CCC(C)CC2)c1 (stereo not given)	·	?	18µM*	-7%	-27%	·
CCc1cccc2sc(N3CCN(C(=O)c4ccc([N+](=O)[O-])o4)CC3)nc12	?	?	32µM*	?	22µM*	-4
COc1ccccc1C(=O)NNC(=S)Nc1ccccc1	-7	5%	28µM*	28%	-7%	-1
C#CCOCCOCCOCCNc1nc(N2CCN(C(=O)[C@H](CCCN=C(N)N)n3cc(C(N)[C@@H](C)CC)nn3)CC2)nc(N2CCN(C(=O)[C@H](CCC(=O)O)n3cc([C@@H](N)CC(N)=O)nn3)CC2)n1 (stereo not given in full)	-1	·	·	14%	50µM*	-26
C#CCOCCOCCOCCNc1nc(N2CCN(C(=O)C(Cc3ccc(O)cc3)n3cc(C(N)C(C)CC)nn3)CC2)nc(N2CCN(C(=O)C(Cc3ccc(O)cc3)n3cc(C(N)C(C)CC)nn3)CC2)n1 (stereo not given)	-24	50µM*	?	36%	35µM*	-22
COc1ccc(/C=C\c2onc(C)c2S(=O)(=O)N2CCC(C(=O)Nc3ccc(Cl)cc3)CC2)cc1	·	·	-8%[59 µM]	10%	-16%	·
CCC(CO)(CO)N(CC(=O)Nc1ccc(OC)cc1)CC(=O)Nc1ccc(OC)cc1	0	-2%	?	36%	-11%	3
CCN(CC)CCNC(=O)c1cccc(NC(=O)C(=O)c2ccccc2NC(C)=O)c1	3	-1%	-13%	21%	-12%	-8
CC(O)C(O)C(O)C(O)C1NCCS1 (stereo not given)	-29	3%	?	-35%	-1%	-20
